# Most compounds without a hit are left out; they make up all but 3% or so of the library.
# SARS PLP yeast: blocks SARS-CoV papain-like protease in a yeast assay; hit rate 0.19% among 330,000; S. cerevisiae expressing SARS-CoV PLpro, growth rescue; Potency, µM (top dose mostly 32.9 µM), for inactives: at the top dose activity, positive = growth rescue, usual class: activators; calls by dose curve; also: 0% is about no effect; nearly all actives have a fitted effect of over 55% in size
# Sm TGR inh: S. mansoni TGR enzyme inhibition; purified TGR, DTNB reduction, TNB absorbance 405 nm; hit rate 3% among 360,000; Q962Y6; Potency, µM (top dose mostly 114 µM), without a hit: at the top dose activity change, negative = inhibition, most hits filed as inhibitors; active = well fitted inhibition curve with a large enough effect; inconclusive = small, poorly fitted or top-dose-only effect; inactive = no such curve, though single readings can be large or run the other way; also: % is scaled to controls: 0 for no effect and ±100 for the full control effect; nearly all actives have a fitted effect of over 60% in size
#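 First, TGR (20 nM dispensed) and NADPH were mixed with compound. Second, a 15 min room-temperature incubation followed. Third, further NADPH and then DTNB were added to start the reaction. Finally, TNB absorbance was monitored kinetically.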
# * hit, by the source's call; u = inconclusive; x = no result shown. Potency is read from the fitted curve at half-maximal effect.
SMILES,SARS PLP yeast,Sm TGR inh
COc1ccc(C(c2nnnn2C(C)(C)C)N2CCN(c3nc4ccccc4s3)CC2)cc1OC (centres undefined),19%,1%
CCOc1ccc(N=C/C=C/c2ccccc2)c(O)c1,-6%,40µM*
Cc1c(-c2ccc(F)cc2)nc(N)c(C#N)c1-c1ccco1,6%,-31%
CCN1C/C(=C/c2ccc(N3CCOCC3)cc2)C(=O)/C(=C/c2ccc(N3CCOCC3)cc2)C1,4%,-20%
Cc1nc2cccnc2n1C1CCN(C(=O)Nc2ccc(Cl)cc2)CC1,x,2%
Cc1ccc(Cl)cc1NC(=O)CSC1=Nc2ccccc2C2=NC(Cc3ccccc3)C(=O)N12 (centres undefined),x,6%
CCCCOc1ccc(C(O)(CCN2CCOCC2)c2ccccc2)cc1 (centres undefined),-2%,14µM*
N#Cc1c[nH]n2c(NC3CCCCC3)c(-c3ccccc3F)nc12,x,-7%
CC(C)(C)c1ccc(C(=O)N2CCN(S(=O)(=O)c3ccc(Br)s3)CC2)cc1,-2%,-3%
CC1(C)CC(=O)C(C=NCCN2CCN(C(=O)Cc3ccc(Cl)cc3)CC2)=C(O)C1,6%,u
CCOC(=O)c1cc(C)n(CC2CCC(C(=O)Nc3ccccc3OC)CC2)c1C (centres undefined),x,3%
CSc1nc(N)c(N=Nc2ccc([As](=O)(O)O)cc2)c(=O)[nH]1,1%,0.32µM*
Cc1ccc2nc(NC(=O)c3nc(SCc4ccccc4C)ncc3Cl)sc2c1,x,0%
CCCN(CCC)C(=O)Cn1c(=O)n(CCCCCC(=O)NCc2ccc3c(c2)OCO3)c(=O)c2sccc21,x,-3%
CCOc1ccc(C(=O)CN2CCN(S(=O)(=O)c3ccc(F)cc3)CC2)cc1,-7%,25µM*
CCn1c(=O)c2cc(C(=O)Nc3cc(F)ccc3F)sc2c2ccccc21,x,0%
Cc1ccc(C)c(N2CCN(C(=O)CN3C(=O)CSc4c3c(C)nn4-c3ccccc3)CC2)c1,x,-12%
COc1ccc(NC(=O)CSc2nc(-c3cccs3)cc(C(F)(F)F)n2)c(OC)c1,x,4%
COc1ccc2c(c1)c1c(c(=O)n(-c3cccc(C)c3)c(=O)n1Cc1cccc(Cl)c1)n2C,x,1%
CCCc1nc2oc3cc(OC)ccc3c(=O)c2c(=O)n1Cc1ccco1,-1%,40µM*
Cc1nn(-c2ccccc2)c2nc(C(Cl)(Cl)Cl)[nH]c(=O)c12,-1%,13µM*
COc1ccc(CCNC(=O)CSc2n[nH]c(-c3ccccc3Cl)n2)cc1OC,x,-1%
Cc1ccc2[nH]c3c(=O)n(CC(=O)N(CCN(C)C)Cc4ccccc4)ncc3c2c1,x,12%
Cc1ccc2[nH]c(C)c(CCNC(=O)c3cc4cc(Br)ccc4oc3=O)c2c1,x,-1%
O=C(CCSc1nc(-c2ccco2)cc(C(F)(F)F)n1)N1CCCc2ccccc21,-16%,40µM*
SMILES,SARS PLP yeast,Sm TGR inh
COc1ccc(NC(=O)CN(c2ccc(C)cc2)S(=O)(=O)c2cccs2)cc1,x,7%
COc1ccccc1N1CCN(C(c2ccccc2)c2nnnn2CCc2ccccc2)CC1 (centres undefined),-19%,-9%
CC(C)CC1NC(C(=O)O)Cc2c1[nH]c1ccccc21 (centres undefined),-3%,-32%
CCNC(=O)C1CC(=O)N(c2ccc(OCC)cc2)C1 (centres undefined),-1%,-21%
Cc1cccc(Oc2nc3c(c(=O)n(C)c(=O)n3C)n2C)c1C,x,18%
CC(C)CC1N=C2c3ccccc3N=C(SCC(=O)NCCc3ccc(Cl)cc3)N2C1=O (centres undefined),x,6%
Cc1ccc(N(NC(=O)C(O)(c2ccccc2)c2ccccc2)C(=O)CCl)cc1,-15%,6.3µM*
O=C(CSc1c2c(nc3cc(Cl)ccc13)CCCC2)N1CCN(c2ccccc2F)CC1,x,-4%
O=C(Cn1nc(Cl)nc1Cl)c1cc2ccccc2oc1=O,-23%,14µM*
COC(C#CCCN(C)C)(c1ccccc1)c1ccccc1,-34%,28µM*
O=C1C=C(N2CCN(C3=CC(=O)CCC3)CC2)CCC1,2%,20µM*
Clc1ccc(C[n+]2csc3ccccc32)cc1,-35%,4.5µM*
O=C(/C=C/Sc1ccc(C(F)(F)F)cn1)c1ccccc1,-1%,89µM*
Cc1ccc(N(C)S(=O)(=O)c2ccc3[nH]c(=O)ccc3c2)cc1,x,12%
COCCn1nnnc1CN(Cc1cc2cc(OC)c(OC)cc2[nH]c1=O)C1CCCC1,1%,-29%
COc1ccc2c(=O)c3c(=O)n(Cc4ccco4)c(-c4cc(OC)c(OC)c(OC)c4)nc3oc2c1,-32%,u
CN1C(=O)c2ccccc2Sc2ccc(NC(=O)N3CCN(c4cccc(Cl)c4)CC3)cc21,x,-30%
CCC1CCc2nc3sc(C(=O)Nc4ccc(C)cc4)c(N)c3cc2C1 (centres undefined),x,1%
COc1ccc(NC(=O)CN(C)C(=O)c2cc(-c3ccccc3)nc3ccccc23)cc1,x,-2%
CCCCn1c(=O)c2oc3ccccc3c2n(Cc2cccc(F)c2)c1=O,x,-2%
COc1ccc(NC(=S)NC(NC(=O)CCl)C(Cl)(Cl)Cl)c([N+](=O)[O-])c1 (centres undefined),0%,2.8µM*
O=C(COC(=O)Cc1ccccc1)Nc1ncc(Cl)cc1Cl,-13%,-26%
O=[N+]([O-])C(=C1SCCS1)C(=C(Cl)Cl)N1CCCCC1,-7%,0%
O=C(c1ccco1)N1CCN(S(=O)(=O)c2ccc(Br)s2)CC1,-12%,11µM*
Cc1ccccc1OCC(=O)NN1C(=O)C2C3C=CC(O3)C2C1=O (centres undefined),0%,20µM*
SMILES,SARS PLP yeast,Sm TGR inh
Cc1ccc2c(c1)N(C(=O)N1CCC(C(=O)Nc3cccc(F)c3)CC1)CCO2,x,8%
CC(=O)Nc1ccc(/C=N/NC(=O)c2cc(-c3ccco3)nc3ccccc23)cc1,-2%,14µM*
CN1/C(=C\C(=S)NC(=O)c2ccc([N+](=O)[O-])cc2)C(C)(C)c2ccccc21,20%,-19%
O=C(CSc1nc(=O)n(Cc2ccco2)c2c1CCC2)NCc1ccc(Cl)cc1,x,-31%
CCSc1oc(-c2ccco2)nc1S(=O)(=O)c1ccc(C)cc1,-1%,40µM*
CCCn1c(=O)c2sccc2n2c(CCCC(=O)Nc3ccccc3F)nnc12,x,1%
Cc1cc(C)c([N+](=O)[O-])cc1-c1ccc(/C=N/c2c(-c3ccco3)nc3ccccn23)o1,-5%,40µM*
CCCC1NC(C(=O)O)Cc2c1[nH]c1ccccc21 (centres undefined),2%,45µM*
Cc1cc(C)cc(-n2nnc(-c3nc(-c4ccc5c(c4)OCO5)no3)c2C)c1,x,13%
COc1ccccc1OCC#CCN1CCOCC1,-1%,11µM*
Cn1c(SCC(=O)NCc2ccco2)nnc1C1CC1,5%,x
COCCNC(=O)c1c(N)n(Cc2ccco2)c2nc3ccccc3nc12,-3%,40µM*
CCCCS(=O)(=O)c1oc(-c2ccc(F)cc2)nc1S(=O)(=O)c1ccc(C)cc1,x,3.2µM*
CCCCCn1c(=O)[nH]c2cc(C(=O)NCc3ccc(OC)cc3)ccc2c1=O,x,5%
COc1cc(OC)c(NC2(c3ccccc3)C(=O)c3ccccc3C2=O)cc1Cl,x,1%
CCc1ccccc1NC(=O)N1CC(C)Sc2ccccc21 (centres undefined),x,4%
COc1cc2c(cc1OC)n(CC(=O)c1ccc(F)cc1)c(=O)n1nc(CCn3nc(C)cc3C)nc21,x,-2%
NC(=O)N/N=C/C=C/c1ccccc1,-1%,x

# Screening data: PubChem, National Center for Advancing Translational Sciences (NCATS)
